Laboratory results reported in PubChem BioAssay.
The source made the active and inactive calls.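 The calls were made as follows, unless noted: active = visually confirmed hit in the image check and inhibition above 20%; inconclusive = visually confirmed hit but inhibition not above 20%; inactive = no visual hit in the image check.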

Columns and labels:
[1] = inhibitors of TNFa-induced NFkB p65 translocation, primary screen, imaging, HUVEC, MLSMR starter and 10KST1 sets (AID 438;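 active = inhibition above 20% together with a positive visual image hit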;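 also: compound added about 3h40 before a 20 min TNFalpha stimulation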;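 as to inhibition: signal is the nuclear over cytoplasmic p65 intensity ratio per well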); settings: HUVEC TNFa-induced p65 nuclear translocation; cell count: measured here: nuclei count (cytotoxicity indicator), at 2.08 µM; inhibition: at 2 µM, stronger effect = higher value, 0% TNFa-plus-vehicle, 100% no-TNFa wells
[2] = reduction of polyQ htt aggregates in cells – imaging, exon1htt(103Q)mCFP cells, high-content imaging, primary screen (AID 483;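 active = visual image review flags a hit and inhibition of aggregation exceeds 20%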;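 also: compound exposure lasted 3 days before fixation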;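 as to nuclei count: percent of the per-plate median nuclei count of sample wells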); settings: exon1htt(103Q)mCFP cell line, aggregate imaging, at 2 µM; inhibition of aggregation: stronger effect = higher value; nuclei count: measured here: cell count, toxicity
[3] = endothelial E-selectin expression blockers – imaging, HUVEC, immunofluorescence, MLSMR starter and 10KST1 sets, primary screen (AID 487); settings: HUVEC TNFalpha-induced E-selectin immunofluorescence imaging, at 2 µM; inhibition: stronger effect = higher value; nuclei count: measured here: cell number, toxicity;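 as to inhibition: signal is fraction of cell area covered by stained E-selectin grains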;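 as to nuclei count: 100% = median nuclei count of all wells on the same plate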
[4] = target: Voltage-gated potassium channel subunit beta-2 (Rattus norvegicus) (UniProt P62483); assay: inhibitors of rat Kvbeta2 reductase activity – biochemical, NADPH fluorescence, primary screen (AID 622;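 active = fluorescence slope higher than the sample average by over 3 SD, cut at about -0.22 in these data, passing the limit was not always enough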;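 also: slope of raw intensity against log time taken from 70 to 1610 s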); settings: recombinant KvBeta, 4-cyanobenzaldehyde reduction, at 10 µM, stronger effect = higher value
Chain of Voltage-gated potassium channel subunit beta-2 (Rattus norvegicus) (P62483 whole entry, looked up): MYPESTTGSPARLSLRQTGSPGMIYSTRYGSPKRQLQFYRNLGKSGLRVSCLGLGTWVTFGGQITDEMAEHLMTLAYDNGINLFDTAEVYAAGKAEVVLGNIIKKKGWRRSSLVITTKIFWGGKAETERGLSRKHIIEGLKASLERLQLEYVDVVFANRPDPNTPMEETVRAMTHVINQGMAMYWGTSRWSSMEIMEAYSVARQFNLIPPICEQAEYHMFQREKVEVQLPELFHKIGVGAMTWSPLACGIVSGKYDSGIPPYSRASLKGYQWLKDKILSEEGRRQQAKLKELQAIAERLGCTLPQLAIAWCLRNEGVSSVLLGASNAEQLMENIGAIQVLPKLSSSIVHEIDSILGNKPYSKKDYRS

[5] = target: Voltage-gated potassium channel subunit beta-2 (Rattus norvegicus) (UniProt P62483); assay: enhancers of rat Kvbeta2 NADPH turnover – biochemical, NADPH fluorescence, primary screen (AID 623;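 active = NADPH fluorescence slope more negative than the mean of all samples by about 3 SD, 99.7% confidence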;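 also: fluorescence intensity change per second fitted from 20 to 320 s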); settings: Recombinant KvBeta, NADPH fluorescence decrease slope, 10 min; at 10 µM; stronger effect = lower value
[6] = target: Alpha-2C adrenergic receptor (Homo sapiens) (UniProt P18825); assay: compounds altering alpha2C-coupled GIRK flux – cell-based, HEK293 alpha2C/GIRK1/2, thallium flux, primary screen (AID 624;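 active = fluorescence slope after compound addition differing from the mean of all screened samples at 99.7% confidence, in either direction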;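 also: slope of fluorescence ratio to pre-addition baseline per second over 15 to 24 s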); settings: thallium flux BTC fluorescence, at 10 µM, actives lie on both sides
Chain of Alpha-2C adrenergic receptor (Homo sapiens) (P18825 whole entry, looked up): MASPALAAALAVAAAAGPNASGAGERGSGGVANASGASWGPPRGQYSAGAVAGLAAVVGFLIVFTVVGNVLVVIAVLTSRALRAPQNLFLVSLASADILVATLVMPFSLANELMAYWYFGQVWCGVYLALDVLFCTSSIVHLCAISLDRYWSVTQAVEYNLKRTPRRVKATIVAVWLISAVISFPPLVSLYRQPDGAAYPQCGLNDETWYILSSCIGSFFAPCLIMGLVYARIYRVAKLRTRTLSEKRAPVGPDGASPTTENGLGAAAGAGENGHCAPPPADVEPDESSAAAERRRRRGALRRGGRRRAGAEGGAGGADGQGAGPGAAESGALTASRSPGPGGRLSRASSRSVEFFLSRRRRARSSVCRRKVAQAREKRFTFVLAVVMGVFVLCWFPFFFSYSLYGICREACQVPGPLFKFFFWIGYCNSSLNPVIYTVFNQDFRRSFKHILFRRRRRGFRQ

[7] = blockers of RIG-like receptor reporter activation – cell-based, Sendai virus stimulus, luciferase, 10K MLSCN set, TLR/RLR signaling modifier project, primary screen (AID 602276;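 active = inhibition at or above 50% at 10 µM; inactive = inhibition below 50%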;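 also: firefly luciferase from ISG56 promoter only with Renilla not read in this screen; 0% = Sendai virus plus DMSO and 100% = medium plus DMSO without virus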); settings: HEK293 RL24 IRF3 luciferase reporter, at 10 µM, stronger effect = higher value
[8] = TLR3 IRF3 reporter activation blockers – cell-based, poly I:C stimulus, luciferase, 10K MLSCN set, primary screen (AID 602277;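 active = inhibition of the reporter signal at or above 50%; inactive = inhibition below 50%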); settings: HEK293-TLR3 RL24 IRF3 luciferase reporter, at 10 µM, stronger effect = higher value

SMILES | cell count [1] | inhibition [1] | inhibition of aggregation [2] | nuclei count [2] | inhibition [3] | nuclei count [3] | fluorescence slope [4] | NADPH fluorescence slope [5] | slope [6] | inhibition [7] | inhibition [8]
CCOc1ccc(N(CC(=O)NCc2ccco2)S(=O)(=O)c2ccc(OC)c(OC)c2)cc1 | 429 | 3.5% (inactive) | -2.6% (inactive) | 110% | -45.5% (inactive) | 110% | -0.409 (inactive) | 4.2e-05 (inactive) | 0.0072 (inactive) | 3.08% (inactive) | 30.5% (inactive)
O=C(COC(=O)C1CCN(S(=O)(=O)c2cccs2)CC1)c1cc2ccccc2o1 | 536 | -8.3% (inactive) | -0.1% (inactive) | 98.7% | -97.6% (inactive) | 112% | -0.501 (inactive) | -1.4e-05 (inactive) | 0.00534 (inactive) | 12.4% (inactive) | 31.7% (inactive)
COc1ccc(C2=NO[C@@H]3C(=O)N(c4cccc(C)c4C)C(=O)[C@H]23)cc1OC | 599 | -12.3% (inactive) | 10% (inactive) | 91.7% | -41.7% (inactive) | 105% | -0.588 (inactive) | -4.9e-05 (inactive) | 0.00915 (inactive) | -20.9% (inactive) | -5.53% (inactive)
COc1ccc(NC(=O)c2cc(C3CC3)on2)c(OC)c1 | 603 | -2.9% (inactive) | -2.2% (inactive) | 116% | -29.1% (inactive) | 107% | -0.587 (inactive) | -4.2e-05 (inactive) | 0.00532 (inactive) | -6.03% (inactive) | 2.94% (inactive)
O=C(CCSc1nccn1Cc1ccccc1)N1CCOCC1 | 447 | -6.8% (inactive) | -9.1% (inactive) | 93.1% | -7.8% (inactive) | 80.8% | -0.524 (inactive) | -5.2e-05 (inactive) | 0.00524 (inactive) | 1.9% (inactive) | -9.28% (inactive)
O=C(O)c1cc2nc(-c3ccc(F)cc3)cc(C(F)(F)F)n2n1 | 435 | 4.9% (inactive) | -0.7% (inactive) | 97.9% | 26.5% (inactive) | 110% | -0.385 (inactive) | -4.1e-05 (inactive) | 0.00272 (inactive) | 0.989% (inactive) | 19.6% (inactive)
Cc1cc(C)nc(NC(=O)c2c(-c3c(Cl)cccc3Cl)noc2C)n1 | 648 | 2% (inactive) | 3.9% (inactive) | 95.5% | -7.8% (inactive) | 109% | -0.435 (inactive) | 7.7e-06 (inactive) | 0.00547 (inactive) | -2.48% (inactive) | 7.12% (inactive)
CCn1nccc1C(=O)Nc1cc(Cl)ccc1Cl | 633 | 8.3% (inactive) | 6.7% (inactive) | 57.3% | 22.2% (inactive) | 106% | -0.385 (inactive) | -5e-05 (inactive) | 0.00378 (inactive) | 1.68% (inactive) | 15.9% (inactive)
O=C(Nc1ccccc1C(=O)N1CCOCC1)C1COc2ccccc2O1 (configuration not stated) | 355 | 3.3% (inactive) | -5.7% (inactive) | 105% | -70.1% (inactive) | 123% | -0.437 (inactive) | -1.5e-05 (inactive) | 0.00506 (inactive) | 6.31% (inactive) | 11.6% (inactive)
CCOC(=O)C1CCN(Cc2ccc(OC)c(C)c2OC)CC1 | 313 | -1.3% (inactive) | -10.2% (inactive) | 107% | -41.2% (inactive) | 108% | -0.539 (inactive) | -2.1e-05 (inactive) | 0.00556 (inactive) | -3.21% (inactive) | 7.91% (inactive)
Cc1ccccc1NC(=O)NCCCN1CCN(C2CCCCC2)CC1 | 411 | -1.8% (inactive) | 8.9% (inactive) | 81.8% | -119% (inactive) | 108% | -0.61 (inactive) | 2.5e-06 (inactive) | 0.00551 (inactive) | 3.03% (inactive) | 13% (inactive)
CC1CC(=O)c2cnc(NCC3CCCO3)nc2C1 (configuration not stated) | 613 | 13.9% (inactive) | -14% (inactive) | 106% | 12.9% (inactive) | 107% | -0.404 (inactive) | -2.9e-05 (inactive) | 0.00446 (inactive) | 6.29% (inactive) | -1.06% (inactive)
